Reference: PubChem BioAssay (EPA / NIEHS)
Calls of active or inactive are those of the source. Rule for the calls: active = hit-call score of the fitted dose curve at least 0.9, where 1 is the maximum; inactive = score below 0.9.

Read-out: not listed separately
Assay: BSK_LPS_SRB: Viability Assessment in the BioMAP Diversity Plus: LPS Assay (AID 2283079);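 note: total protein by sulforhodamine B absorbance as a cytotoxicity measure; measured one day after compound addition; fitted in both directions against DMSO so loss or gain of signal counts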
Conditions: primary human HUVEC with PBMC
Outline: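 HUVEC + PBMC co-culture, LPS-stimulated; compound 24 h. 10% TCA fix, 0.1% SRB stain, A560. Bidirectional fit vs DMSO.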

SMILES | outcome | AC50
Clc1ccccc1Cl | inactive | –
O=Cc1ccco1 | inactive | –
Oc1ccc2ccc3cccc4ccc1c2c34 | – | 32 µM (active)
Nc1ccc([N+](=O)[O-])cc1 | inactive | –
CC(C)(O)c1cnn2c(-c3ccc(F)c(-c4c(F)cccc4C#N)c3)cnc2n1 | inactive | –
N#CC(Br)(Br)C(N)=O | inactive | –
CCCCOC(=O)c1ccccc1C(=O)OCc1ccccc1 | inactive | –
COP(=S)(OC)SCN1C(=O)c2ccccc2C1=O | inactive | –
C1=Cc2cccc3cccc1c23 | inactive | –
C[C@]12C=CC3=C4CCC(=O)C=C4CC[C@H]3[C@@H]1CC[C@@H]2O | inactive | –
CC(C)N(Cc1ccccc1)C(=O)C(C)(C)C | inactive | –
O=[N+]([O-])C(Br)(CO)CO | – | 29.6 µM (active)
O=C(Oc1ccc(Br)cc1)N1CCN2CCC1CC2 | inactive | –
CC(C)COC(=O)c1ccccc1C(=O)OCC(C)C | inactive | –
Cc1ccc(N)c(N)c1 | inactive | –
OCCCBr | inactive | –
CCN(CC)N=O | inactive | –
C[N+](C)(C)CC1CO1 (stereo unspecified) | inactive | –
Cc1cccc(N)c1N | inactive | –
COC(=O)c1ccccc1N | inactive | –
ClC1=C(Cl)C2(Cl)C3C(Cl)C=CC3C1(Cl)C2(Cl)Cl (stereo unspecified) | – | 29.5 µM (active)
Clc1ccc(Cl)c(Cl)c1 | inactive | –
ClCCOCCCl | inactive | –
c1ccc2c(c1)oc1ccccc12 | inactive | –
Nc1ccc(Cc2ccc(N)cc2)cc1 | inactive | –
CN(C)C(=O)Nc1ccc(Cl)cc1 | inactive | –
ClC1=C(Cl)[C@]2(Cl)[C@H]3[C@H]([C@@H]4C=C[C@H]3C4)[C@@]1(Cl)C2(Cl)Cl | – | 30.5 µM (active)
O=C(O)C1C2CCC(O2)C1C(=O)O (stereo unspecified) | – | 18.6 µM (active)

Read-out: Interleukin-1 alpha (IL1a), IL1A (gene 3552)
Assay: BSK_LPS_IL1a: BioMAP Diversity Plus: LPS Assay for Interleukin-1 alpha (IL1a) Biomarker Activity (AID 2283080)
Conditions: primary human HUVEC with PBMC; actives raise or lower the signal
Outline: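 HUVEC/PBMC co-culture, LPS system; 24 h after dosing; IL-1a by ELISA; gain or loss of signal fitted bidirectionally vs DMSO baseline.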

SMILES | outcome | AC50
Clc1ccccc1Cl | inactive | –
O=Cc1ccco1 | inactive | –
Oc1ccc2ccc3cccc4ccc1c2c34 | – | 29.2 µM (active)
Nc1ccc([N+](=O)[O-])cc1 | inactive | –
CC(C)(O)c1cnn2c(-c3ccc(F)c(-c4c(F)cccc4C#N)c3)cnc2n1 | inactive | –
N#CC(Br)(Br)C(N)=O | inactive | –
CCCCOC(=O)c1ccccc1C(=O)OCc1ccccc1 | inactive | –
COP(=S)(OC)SCN1C(=O)c2ccccc2C1=O | inactive | –
C1=Cc2cccc3cccc1c23 | inactive | –
C[C@]12C=CC3=C4CCC(=O)C=C4CC[C@H]3[C@@H]1CC[C@@H]2O | inactive | –
CC(C)N(Cc1ccccc1)C(=O)C(C)(C)C | inactive | –
O=[N+]([O-])C(Br)(CO)CO | – | 34 µM (active)
O=C(Oc1ccc(Br)cc1)N1CCN2CCC1CC2 | inactive | –
CC(C)COC(=O)c1ccccc1C(=O)OCC(C)C | inactive | –
Cc1ccc(N)c(N)c1 | inactive | –
OCCCBr | inactive | –
CCN(CC)N=O | inactive | –
C[N+](C)(C)CC1CO1 (stereo unspecified) | inactive | –
Cc1cccc(N)c1N | inactive | –
COC(=O)c1ccccc1N | inactive | –
ClC1=C(Cl)C2(Cl)C3C(Cl)C=CC3C1(Cl)C2(Cl)Cl (stereo unspecified) | – | 30 µM (active)
Clc1ccc(Cl)c(Cl)c1 | inactive | –
ClCCOCCCl | inactive | –
c1ccc2c(c1)oc1ccccc12 | inactive | –
Nc1ccc(Cc2ccc(N)cc2)cc1 | inactive | –
CN(C)C(=O)Nc1ccc(Cl)cc1 | inactive | –
ClC1=C(Cl)[C@]2(Cl)[C@H]3[C@H]([C@@H]4C=C[C@H]3C4)[C@@]1(Cl)C2(Cl)Cl | – | 28.9 µM (active)
O=C(O)C1C2CCC(O2)C1C(=O)O (stereo unspecified) | – | 18.6 µM (active)
